From the supplement of paper PMC13380429 come the findings set out here.

The assay concerns Vero E6 infected with SARS-CoV-2. Nature of the assay: inhibition of SARS-CoV-2 cytopathic effect; higher = more antiviral protection, active = above 15. Conditions: 833.33 nM; 48 h. Background: Protection from cytopathic effect is a common read-out in antiviral testing.
On to `O=C1OC(CN2CCOCC2)CN1/N=C/c1ccc([N+](=O)[O-])o1` (stereo not given) [furaltadone], for which the “inhibition of SARS-CoV-2 cytopathic effect” value (shortened to “inhibition”) was -6.67% (inactive).

For `CCN(CC)c1ccc(/C=N/NC(=O)c2ccc(O)cc2)cc1`, the “inhibition” value was -0.79% (inactive).

Take `Oc1cc(O)c2c(c1)O[C@H](c1ccc(O)c(O)c1)[C@@H](O)C2` [cianidanol]: the “inhibition” value was -0.95% (inactive).

As to `NS(=O)(=O)c1ccc2c(c1)C1C=CCC1C(c1ccc(Br)cc1)N2` (stereo not given), the “inhibition” value was -1.33% (inactive).

Take `c1nc(CC2CCNCC2)c[nH]1` [immepip]: the “inhibition” value is -0.04% (inactive).

With `CCN(Cc1ccncc1)C(=O)C(CO)c1ccccc1` (stereo not given) [tropicamide], the “inhibition” value was 3.81% (inactive).

Regarding `O=C(/C=C\n1cnc(-c2cc(C(F)(F)F)cc(C(F)(F)F)c2)n1)NNc1cnccn1` [selinexor], the “inhibition” value is -8.61% (inactive).

With `CON` [methoxyamine], the “inhibition” value is -3.19% (inactive).

In the case of `CC1C(=O)OC2C(O)C34C5CC(C(C)(C)C)C36C(OC(=O)C6O)OC4(C(=O)O5)C12O` (stereo not given) [ginkgolide-B], the “inhibition” value is 2.69% (inactive).

As to `O=C(Nc1c(-c2cccs2)nc2ccccn12)c1ccc(Cl)cc1`, the “inhibition” value is 1.78% (inactive).

For `C[C@H](c1ccc(F)cc1CCCC(=O)O)N(c1cc(F)ccc1F)S(=O)(=O)c1ccc(Cl)cc1`, the “inhibition” value is -3.65% (inactive).

Turning to `C[C@]12CC[C@@H]3c4ccc(O)cc4CC[C@H]3[C@@H]1CC[C@@H]2OC(=O)CCC1CCCC1` [estradiol-cypionate], the “inhibition” value is 1.21% (inactive).

`CCOC(=O)c1c(C)[nH]c2ccc3c(c12)CN1CCc2cc(OC)ccc2C1O3` (stereo not given): the “inhibition” value is 3.53% (inactive).

In the case of `CC(C)NCC(O)COc1ccc(COCCOC(C)C)cc1` (stereo not given) [bisoprolol], the “inhibition” value is -3.57% (inactive).

With `CNC(=O)c1c(-c2ccc(F)cc2)oc2cc(N(CCO)S(C)(=O)=O)c(C3CC3)cc12` [nesbuvir], the “inhibition” value was -1.14% (inactive).

In the case of `COc1ccc(/C=C/C(=O)Nc2ccccc2C(=O)O)cc1OC` [tranilast], the “inhibition” value is 0.97% (inactive).

Turning to `CC(=O)Oc1cc(C(F)(F)F)ccc1C(=O)O` [triflusal], the “inhibition” value was 0.3% (inactive).

For `CN(CCOc1ccc(C[C@H](Nc2ccccc2C(=O)c2ccccc2)C(=O)O)cc1)c1ccccn1`, the “inhibition” value was 0.58% (inactive).

For the molecule `CCc1c(C(=O)NCCc2ccc(N3CCCCC3)cc2)[nH]c2ccc(Cl)cc12`, the “inhibition” value is 2.28% (inactive).

Regarding `Cn1cc(-c2ccc3c(c2)CCN3C(=O)Cc2cccc(C(F)(F)F)c2)c2c(N)ncnc21`, the “inhibition” value is 32.5% (active).

As to `COc1ccc(CN2C(=O)C(=O)c3cc(OC(F)(F)F)ccc32)cc1`, the “inhibition” value was 1.75% (inactive).

With `N#Cc1cc(F)cc(-c2nc(-c3ccc(F)cn3)no2)c1`, the “inhibition” value is -0.25% (inactive).

Take `O=C1NN(C(=O)Nc2ccc(Br)cc2)[C@@H](c2ccccc2)[C@@H]1c1ccccc1`: the “inhibition” value was -0.26% (inactive).

For `CN1CCN(C(c2ccccc2)c2ccc(Cl)cc2)CC1` (stereo not given) [chlorcyclizine], the “inhibition” value was -3.64% (inactive).

On to `COCC(=O)O[C@]1(CCN(C)CCCc2nc3ccccc3[nH]2)CCc2cc(F)ccc2[C@@H]1C(C)C` [mibefradil], for which the “inhibition” value is -0.56% (inactive).

As for `CNc1ccc([N+](=O)[O-])cc1-n1cnc(-c2ccc(C(F)(F)F)cc2)c1`, the “inhibition” value is 1.02% (inactive).

Turning to `Cc1oc(=O)oc1CN1CCN(c2cc3c(cc2F)c(=O)c(C(=O)O)c2n3C(C)S2)CC1` (stereo not given) [prulifloxacin], the “inhibition” value is -1.97% (inactive).

As for `Cc1nc(C)c(C)nc1C` [chuanxiongzine], the “inhibition” value is 5.75% (inactive).

`N#Cc1c(N)nc(SCC(N)=O)c(C#N)c1-c1ccc(OCC2CC2)cc1`: the “inhibition” value is 10.1% (inactive).

For the molecule `O=C(O[C@H]1[C@H](OC(=O)c2cccnc2)[C@@H](OC(=O)c2cccnc2)[C@H](OC(=O)c2cccnc2)[C@@H](OC(=O)c2cccnc2)[C@H]1OC(=O)c1cccnc1)c1cccnc1` [inositol-hexanicotinate], the “inhibition” value was 0.04% (inactive).

Take `CCOC(=O)[C@]12CC1/C(=N\O)c1ccccc1O2` (stereo not given in full): the “inhibition” value was -3.34% (inactive).

Regarding `OC[C@H]1O[C@@H](n2cnc3c(NC4CCCC4)ncnc32)[C@H](O)[C@@H]1O` [N6-cyclopentyladenosine], the “inhibition” value is 4.59% (inactive).

For the molecule `CN(C)CC[C@H](CSc1ccccc1)Nc1ccc(S(=O)(=O)NC(=O)c2ccc(N3CCN(Cc4ccccc4-c4ccc(Cl)cc4)CC3)cc2)cc1[N+](=O)[O-]`, the “inhibition” value was -16.3% (inactive).

Take `O=C(O)C1=C[C@@H](O)[C@@H](O)[C@H](O)C1` [shikimic-acid]: the “inhibition” value is 2.68% (inactive).

In the case of `C[C@]12CC[C@@H]3c4ccc(OC(=O)c5ccccc5)cc4CC[C@H]3[C@@H]1CC[C@@H]2O` [estradiol-benzoate], the “inhibition” value was -4.8% (inactive).

With `CC[C@@]1(O)C(=O)OCc2c1cc1n(c2=O)Cc2c-1nc1cc(F)c(C)c3c1c2[C@@H](N)CC3` [exatecan-mesylate], the “inhibition” value is -15.8% (inactive).

In the case of `Cc1cccc(C)c1NC(=O)[C@@H](C)N` [tocainide], the “inhibition” value is 1.04% (inactive).

As for `Nc1ccn([C@@H]2O[C@@](CO)(CCl)[C@@H](O)[C@H]2F)c(=O)n1`, the “inhibition” value is -0.34% (inactive).

Consider `CN(C)CCOC(=O)C(c1ccccc1)C1(O)CCCC1` (stereo not given) [cyclopentolate], for which the “inhibition” value was -0.18% (inactive).

On to `Cc1ccc(NCCCc2ccccc2)c(N)c1` [NFKB-activation-inhibitor-II], for which the “inhibition” value was -1.12% (inactive).
